The whole screen tested about 340,000 compounds, of which about 280 (0.082%) were called active. This is one part of a sample in which actives are shown more often than they occur.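 The calls were made as follows: active = percent activation above the mean of all tested compounds plus 3 SD (cut at about 19% in these data); inactive = the rest.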
Each compound was assayed against cAMP-dependent protein kinase type I-alpha regulatory subunit (Bos taurus) + cAMP-dependent protein kinase catalytic subunit beta (Mus musculus) (UniProt P00514+P68181) (assay: activators of PKA-R1A holoenzyme, primary screen, biochemical, fluorescence polarization, Cy5-IP20, bovine R1A, mouse PKAc (AID 504707;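 also: higher means more PKAc released from R1A so a rise in polarization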)). Settings: PKA-R1A dissociation, at 11.4 µM, stronger effect = higher value, scaled: DMSO 0%, 113 µM cGMP 100%.

activation, active:
CN(C(=O)CSc1nnc(Nc2ccccc2)s1)C1CCS(=O)(=O)C1 (stereo not drawn) 19.6%

activation, inactive:
CC1(c2cccc(Br)c2)NC(=O)N(CC(=O)NCCC2=CCCCC2)C1=O (stereo not drawn) -3.47%
C[C@H]1CN([C@@H](C)CO)C(=O)CCCn2cc(nn2)CO[C@@H]1CN(C)S(=O)(=O)c1ccccc1C#N -3.32%
CCc1ccc(OC(C)C(=O)Nc2ccc(S(=O)(=O)Nc3cc(C)on3)cc2)cc1 (stereo not drawn) -6.6%
CCOC(=O)C1CCCN(S(=O)(=O)c2ccc3c(c2)C(C)(C)C(=O)N3C)C1 (stereo not drawn) -3.23%
Cc1ccccc1N1CC(C(=O)Nc2nnc(SCCC3OCCO3)s2)CC1=O (stereo not drawn) -0.56%
CC(C)NC(=O)Nc1ccc2c(c1)C(=O)N([C@H](C)CO)C[C@H](C)[C@@H](CN(C)Cc1ccc(C(F)(F)F)cc1)OCCCC[C@@H](C)O2 3.01%
CCOc1ccc(C2NC(=S)NC3=C2CCc2ccccc23)cc1 (stereo not drawn) -2.38%
C[C@H]1CN([C@@H](C)CO)C(=O)CCCn2nncc2CO[C@@H]1CN(C)S(=O)(=O)c1cccc(C#N)c1 -0.38%
Cc1ccc(C=O)c([B-](F)(F)F)c1 -6.39%
Cn1nnnc1NCc1ccc(Cl)c(Cl)c1 -9.38%
CC(Sc1ccc(S(=O)(=O)N2CCN(C)CC2)cn1)C(=O)NC1CCCC(C)C1C (stereo not drawn) 1.21%
CC1(c2cccc(N)c2)OCCO1 -5.54%
O=C(NCCOc1ccccc1)c1ccccc1F -12.1%
Cc1cc(C)c2c(=O)n3c(nc2c1)C(CC(C)C)NC(=O)c1cc2ccccc2cc1-3 (stereo not drawn) -8.23%
Cc1cccc(S(=O)(=O)N(C)C[C@H]2OCc3cnnn3CCCC(=O)N([C@@H](C)CO)C[C@H]2C)c1 7.92%
O=Cc1cn(CCOc2ccc(F)cc2)c2ccccc12 1.87%
CNC(=O)C[C@H]1C(=O)N(c2ccc(OC)cc2)C[C@@H]1Cc1ccccc1 -2.17%
CCc1noc(C)c1C(=O)OCC(=O)c1ccc(NC(=O)CC(C)C)cc1 -17.9%
CSc1ncnc2c1ncn2CCCNCc1ccco1 -1.79%
COc1ccc(CN2C(=O)C(CC(=O)NC3CCCCC3)CC(C(=O)N3CCOCC3)=C2C)cc1 (stereo not drawn) 1.08%
Nc1nonc1-n1nnc(C(=O)N/N=C/c2ccc(Cl)cc2)c1-c1ccc2c(c1)OCO2 -7.77%
Cc1ccc(NC(=O)Cn2sc3ccccc3c2=O)cc1 8.53%
